Data published in PMC4336329 (PLoS ONE, 2015).
Hit rate of the full screen: of about 310,000 compounds, about 14,000 (4.5%) showed an effect of 50% or more. Effects have a minus sign here. This excerpt belongs to a sample that is enriched for strong results.

molecular target: human ether-à-go-go-related gene (hERG) potassium channel (human, UniProt Q12809); assay: primary screen, population patch clamp on CHO cells stably expressing hERG; higher = less effect of the substance
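Further: peak tail current of the secondary pulse compared with the same well before compound.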

Sequence of human ether-à-go-go-related gene (hERG) potassium channel (Q12809 whole entry, looked up): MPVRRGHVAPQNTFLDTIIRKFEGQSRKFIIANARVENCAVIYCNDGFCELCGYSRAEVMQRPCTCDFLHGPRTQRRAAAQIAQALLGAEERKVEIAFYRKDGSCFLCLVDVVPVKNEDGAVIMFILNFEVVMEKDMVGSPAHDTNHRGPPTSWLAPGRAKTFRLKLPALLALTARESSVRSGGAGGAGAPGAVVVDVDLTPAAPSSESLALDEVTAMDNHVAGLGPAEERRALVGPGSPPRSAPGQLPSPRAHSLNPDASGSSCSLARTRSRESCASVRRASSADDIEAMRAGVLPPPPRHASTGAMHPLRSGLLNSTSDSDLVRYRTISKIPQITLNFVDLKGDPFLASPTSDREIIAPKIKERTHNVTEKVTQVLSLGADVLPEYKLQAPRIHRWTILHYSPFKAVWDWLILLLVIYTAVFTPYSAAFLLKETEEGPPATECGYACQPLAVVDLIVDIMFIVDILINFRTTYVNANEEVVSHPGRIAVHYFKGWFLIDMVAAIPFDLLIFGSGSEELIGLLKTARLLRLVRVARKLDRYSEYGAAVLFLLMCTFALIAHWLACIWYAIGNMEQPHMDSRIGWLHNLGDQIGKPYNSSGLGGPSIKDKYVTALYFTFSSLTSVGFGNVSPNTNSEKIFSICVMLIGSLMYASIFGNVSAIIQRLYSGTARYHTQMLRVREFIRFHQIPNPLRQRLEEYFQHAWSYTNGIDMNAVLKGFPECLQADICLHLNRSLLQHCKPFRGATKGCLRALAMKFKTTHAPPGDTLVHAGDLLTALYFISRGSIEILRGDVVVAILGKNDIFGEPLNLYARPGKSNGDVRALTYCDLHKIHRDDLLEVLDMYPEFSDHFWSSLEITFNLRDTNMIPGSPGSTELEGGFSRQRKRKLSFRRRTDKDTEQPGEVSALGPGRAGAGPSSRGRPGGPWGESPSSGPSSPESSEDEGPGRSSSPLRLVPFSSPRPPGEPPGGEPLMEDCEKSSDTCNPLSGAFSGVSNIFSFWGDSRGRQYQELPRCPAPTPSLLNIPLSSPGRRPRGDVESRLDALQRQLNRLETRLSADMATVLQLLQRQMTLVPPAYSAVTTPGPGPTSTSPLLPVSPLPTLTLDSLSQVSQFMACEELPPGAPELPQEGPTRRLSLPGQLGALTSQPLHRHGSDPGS

| Compound | hERG current change (%, negative = inhibition) at 10uM [%] |
| --- | --- |
| Cc1ccc(C)c(OCC(O)CN2CCC(CN3C(=O)c4cccc5cccc(c45)C3=O)CC2)c1.Cl (stereo not drawn) | -68.2 |
| CCC(=O)N1CCc2cc(S(=O)(=O)CCC(=O)NC3CCCCC3)ccc21 | 5.33 |
| Cc1cccc(NC(=O)N2CCC(n3nnc4cc(C)ccc43)CC2)c1 | -62.9 |
| O=C(CCc1ccccc1)OCCOC(=O)CCc1ccccc1 | 22.1 |
| Oc1c(N=NC(=S)Nc2ccccc2F)c2ccccc2n1Cc1ccc(F)cc1 | 18.7 |
| O=C(CCN1C(=O)c2cccc3cccc(c23)C1=O)N1CCOCC1 | 19.9 |
| COc1ccccc1N=Nc1c(C)noc1C | 10.6 |
| COCCN(CCOC)S(=O)(=O)c1ccc(OC)cc1 | 8.79 |
| CCOC(=O)N1CCN(CC(=O)Nc2cc(C)nn2-c2nc3ccccc3s2)CC1 | -23.3 |
| Cc1cnc(C(=O)Nc2ccc(N3CCN(C(=O)OC(C)(C)C)CC3)cc2)cn1 | 14.1 |
| CN(C)S(=O)(=O)c1cccc(NC(=O)COC(=O)c2ccc3c(c2)OCO3)c1 | -19.4 |
| COc1ccc(C(=O)NCCNc2ccc([N+](=O)[O-])cc2)cc1OC | -1.31 |
| CN1CCN(C(=O)/C=C/c2cccc(Cl)c2)CC1 | -6.45 |
| COc1ccc(-c2noc(CCC(=O)NCCCN3CCC(C)CC3)n2)cc1 | -5.81 |
| O=C(O)CCC(=O)N1CCN(c2ccccn2)CC1 | 9.16 |
| CCOc1ccc2oc(C(=O)O)c(C)c2c1 | 4.62 |
| Cc1ccc(S(=O)(=O)N(CC(=O)NCc2ccco2)Cc2ccc(F)cc2)cc1 | -67.1 |
| C=CCOc1ccc(/C=C/C(C)=N\O)cc1 | 4.84 |
| CC1CC(C)CN(CCCNC(=O)c2csc3c2CCCC3)C1 (stereo not drawn) | -65 |
| CC(C)(C)NCC(=O)N/N=C/c1ccc(OCc2ccccc2)cc1 | -60.5 |
| O=C(c1ccc(S(=O)(=O)NCc2ccco2)cc1)N1CCN(Cc2ccccc2)CC1 | 2.86 |
| O=C(c1cc(C(=O)NCc2ccccc2)c(=O)n(Cc2ccccc2)c1)c1cc(Cl)ccc1O | -0.908 |
| COc1ccc(C2=CC(=O)C[C@H](c3ccc(Cl)cc3)C2)cn1 | -12.4 |

| Compound | hERG current change (%, negative = inhibition) at 10uM [%] |
| --- | --- |
| CCC(OC(=O)c1ccco1)C(=O)NCc1ccc(OC)cc1 (stereo not drawn) | -8.67 |
| C/C(=N\O)C(C)(C)Nc1ccccc1F | 4.26 |
| Cc1sc2nc(CN3CCOCC3)nc(N3CCC(C(N)=O)CC3)c2c1C | 5.73 |
| Fc1ccc(CNCc2ccc(Br)cc2)cc1 | -28.5 |
| O=C(Nc1ccc(N2CCN(C(=O)c3cccs3)CC2)cc1)c1cccc(F)c1 | -62.6 |
| Cl.OCCNc1nc(N2CCCCC2)nc2ccccc12 | -58.2 |
| C/C(=N\NC(=O)COc1ccccc1-c1ccccc1)c1cccnc1 | -53.9 |
| CCN1C(=O)CC(N2CCN(c3ccc(OC)cc3)CC2)C1=O (stereo not drawn) | -9.88 |
| C=C(C)COc1ccc(-c2nc(N)ncc2-c2ccccc2OC)c(O)c1 | -31.6 |
| O=c1ccc(-c2ccc([N+](=O)[O-])cc2)nn1-c1ccccc1 | -55 |
| COc1cc(/C=N\NC(=O)c2ccc(C)nc2)ccc1OC(=O)c1ccc2c(c1)OCO2 | -7.08 |
| FC(F)(F)c1cc(Sc2ccccc2)nc(-c2ccccn2)n1 | -19.3 |
| Cc1ccc(NC(=O)C2CCCN(C(=O)c3ccc(Cl)cc3)C2)cc1 (stereo not drawn) | -33.4 |
| CC(CC(=O)Nc1ccc(F)cc1F)S(=O)(=O)c1ccc2c(c1)NC(=O)CO2 (stereo not drawn) | -9 |
| COCCCN1C(=O)c2ccc(C(=O)OCC(=O)N(C)c3ccccc3)cc2C1=O | 2.63 |
| Cc1ccc(CN2C3CCCC2CC(NC(=O)c2ccc(F)cc2)C3)cc1 (stereo not drawn) | -74.1 |
| S=c1[nH]nc(Cc2sc(-c3ccccc3)nc2-c2ccccc2)o1 | 21.6 |
| Cc1cc(C)nc(N2CCN(c3ccc(F)cc3)CC2)n1 | 13.2 |
| CCOc1ccc(OCCC(=O)N2CCN(S(=O)(=O)c3cccc(F)c3)CC2)cc1 | -62.4 |
| COc1ccc(NS(=O)(=O)c2cc(-c3cnc(C4CC4)o3)ccc2C)cc1 | 6.02 |
| COc1ccc(-c2cc(C(=O)Nc3ccccc3O)c3ccccc3n2)cc1 | 13.1 |
| CC(OC(=O)c1ccc(O)cc1)C(=O)Nc1nc(-c2ccccc2)cs1 (stereo not drawn) | -17.8 |
